A word on the inhibition: it is the change of the read-out against control, counted positive when it falls.

SMILES strings stand for the structures. Activity calls are given as the source filed them. Rule as the data show it: active = inhibition above about 28%; inactive = the rest.

The nature of the assay: StAR promoter reporter inhibitors, counter-screen for LRH-1 inverse agonist project, cell-based, luminescence, high throughput (AID 651611). The conditions noted are these: StAR promoter luciferase reporter counterscreen, at 3.6 µM, hits give high values. Background: Counterscreens check selectivity or assay interference.
For the compound `CO/N=C\C(=N\Nc1ccc(OC)cc1)C(=O)c1ccccc1`, the inhibition was -11.7% (inactive).

For the compound `O=C(N/N=C/c1cc2c3c(c1O)CCCN3CCC2)c1ccccc1O`, the inhibition was 83.4% (active).

As to `S=C(Nc1cccnc1)Nc1cccc2cnccc12`, the inhibition was 9.29% (inactive).

For `CCCc1cc(=O)oc2cc(OCC(=O)NC3CC(C)(C)NC(C)(C)C3)ccc12`, the inhibition is -0.91% (inactive).

For the compound `CCOc1ccc(NC(=O)COC(=O)COc2cccc3c2OC(C)(C)C3)cc1`, the inhibition is 1.8% (inactive).

For `Cc1ccc(-c2csc(NC(=O)c3ccc([N+](=O)[O-])o3)n2)cc1`, the inhibition was 3.07% (inactive).

`COc1cc2c(cc1OC)-c1c(OC)c(OC)cc3ccnc(c13)C2=O`: the inhibition is 41.2% (active).

With `C/C(=N\NC(N)=S)C1(C)CCCCC1`, the inhibition is 20.6% (inactive).

Regarding `COc1ccc(-c2sc(C(=O)c3ccc(Cl)cc3Cl)cc2CC(=O)O)cc1`, the inhibition was 17.8% (inactive).

Consider `COc1cc(-c2cc(C(=O)Nc3ccncc3)c3ccccc3n2)cc(OC)c1OC`, for which the inhibition is 28.4% (active).

With `COc1ccc2c(c1)/C(=C/c1cc(OC)c(OC)c(OC)c1)C(=O)N2`, the inhibition was 52% (active).

Take `CCOC(=O)CCCc1ccc(/C(C)=N/NC(N)=S)cc1`: the inhibition is 21.6% (inactive).

Regarding `O=C(NCc1cccc(C(F)(F)F)c1)c1cccc(Cl)c1Cl`, the inhibition was 7.41% (inactive).

As for `CCOc1ccccc1C(=O)Nc1cc2c(cc1N1CCCC1)n(CC)c(=O)n2CC`, the inhibition is 52.6% (active).

Turning to `Cc1nn(Cc2ccc(Cl)cc2)c(C)c1NC(=O)c1ccc([N+](=O)[O-])cc1`, the inhibition was 36.1% (active).

As for `CCOc1ccc(NC(=O)Cn2nc(-c3ccccc3Cl)n(CC)c2=S)cc1`, the inhibition was 1.73% (inactive).

In the case of `Cc1ccc(-c2nn3c(C)nnc3s2)cc1NC(=O)c1cccs1`, the inhibition is 17.1% (inactive).

Consider `S=C(NCCc1ccccc1)Nc1cccc2cnccc12`, for which the inhibition is -5.25% (inactive).

As for `O=C(CC1C(=O)NCCN1C(=S)Nc1ccccc1)Nc1ccc2c(c1)OCCO2` (centres undefined), the inhibition is 10.3% (inactive).

For `CC(=NNC(=S)N1CCN(c2ccccn2)CC1)c1nccs1`, the inhibition was 82.9% (active).

Take `O=[N+]([O-])c1ccc(N2CCN(S(=O)(=O)c3ccccc3)CC2)cc1NCc1cccnc1`: the inhibition is 6.64% (inactive).

With `CC(=O)Nc1cc(-c2cccc(F)c2)cn2c(-c3ccc(S(C)(=O)=O)cc3)cnc12`, the inhibition is 8.88% (inactive).

For `CCCc1cc(=O)oc2cc(OCC(=O)NCCc3ccc(S(N)(=O)=O)cc3)ccc12`, the inhibition was 9.29% (inactive).

Consider `COc1ccc(NC(=O)CSc2nc(O)cc(=O)n2-c2ccccc2OC)cc1`, for which the inhibition was 4.7% (inactive).

For the origin of these results see PubChem BioAssay.
